Assay results reported in PubChem BioAssay (NCI).
Compounds without any hit were thinned out: in the full panel of roughly 83,000, 20% have a hit.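 Negative percent growth values reflect cell death: -40 means 40% of the cells present at the start died, and -100 means all died.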 Active and inactive are the calls of the source. How the source made its calls: active means growth percent below 10; inactive means the rest.

What was measured:
Experiment in all cases: NCI-60 one-dose screen, 48 h (100 = growth as untreated, 0 = no growth, -100 = all killed)
Conditions in all cases: 10 µM unless noted
[1] = test system: DU-145 prostate
[2] = test system: K-562 leukemia
[3] = test system: MALME-3M melanoma
[4] = test system: MDA-MB-231 breast
[5] = test system: RXF 393 renal
[6] = test system: SF-268 CNS
[7] = test system: SF-295 CNS
[8] = test system: SF-539 CNS
[9] = test system: UACC-257 melanoma
[10] = test system: M14 melanoma

Measured: growth

CN1C(=O)C(=Cc2cn(Cc3ccccc3)c3ccccc23)C(=O)N(C)C1=O
inactive: [1] 103% | [2] 51.1% | [3] 91.3% | [4] 75.5% | [5] 56.9% | [6] 95.4% | [7] 34.7% | [8] 86.2% | [9] 27.9% | [10] 92.6%

c1cnc2[nH]cc(-c3csc(-c4cn(CCCCN5CCOCC5)c5ccccc45)n3)c2c1
active: [2] -38.7% | [3] -25% | [10] -49.9%
inactive: [1] 70% | [4] 32.8% | [5] 53.7% | [6] 49.7% | [7] 53.9% | [8] 80.8% | [9] 67.8%

CC1(C)CN1P(=O)(N1CC1(C)C)N1CC1(C)C (stereo not given)
inactive: [1] 121% | [2] 109% | [3] 110% | [4] 107% | [5] 119% | [6] 106% | [7] 115% | [8] 109% | [9] 89.3% | [10] 98.8%

CCOC(=O)[C@@H](C)C[C@H](Cc1ccccc1)NC(=O)c1csc([C@@H](C[C@H](C(C)C)N(C)C(=O)[C@H](CC)NC(=O)[C@H]2CCCCN2C)OC(C)=O)n1
inactive: [3] 71.7% | [5] 28.8% | [6] 29.1% | [9] 39.1%
active: [1] 5.21% | [2] 6.71% | [4] 5.4% | [7] 1.53% | [8] -9.33% | [10] -25.7%

CC(=O)c1ccc(C(=O)NCC2CCC3(CC2)OOC2(CCCCC2)OO3)cc1
inactive: [1] 32.8% | [2] 56.2% | [3] 74% | [4] 70.9% | [5] 84.7% | [6] 87.9% | [7] 94.9% | [8] 66.6% | [9] 84.7% | [10] 90.2%

Nc1ccc(Cl)cc1
inactive: [1] 102% | [2] 100% | [3] 104% | [4] 104% | [5] 105% | [6] 104% | [7] 99.2% | [8] 96.6% | [9] 86.4% | [10] 99.5%

CCC(C)(C)[C@H](NC(=O)[C@H]1CCCCN1C)C(=O)N(C)[C@H](C[C@@H](OC(C)=O)c1nc(C(=O)N[C@@H](Cc2ccccc2)C[C@H](C)C(=O)O)cs1)C(C)C
inactive: [3] 27.4% | [4] 15.7% | [5] 38.4% | [6] 23.3% | [9] 55.5%
active: [1] 0.164% | [2] 6.58% | [7] -7.51% | [8] -31% | [10] -19.3%

Cc1cnc(/C=C/C(=O)O)cc1-c1cc2c(cc1C)C(C)(C)CCC2(C)C
inactive: [1] 95.7% | [2] 109% | [4] 80.9% | [5] 93.7% | [6] 77.6% | [7] 86.1% | [8] 84.3% | [9] 38.3% | [10] 77.1%
active: [3] 8.87%

C[C@]12CC[C@H]3[C@@H](CC4SC(N)=NC45C/C(=N/NC(N)=O)CC[C@]35C)[C@@H]1CCC2=O (stereo not given in full)
active: [2] -38.5% | [3] 3.07% | [5] 7.08% | [6] -6.41% | [10] -51.1%
inactive: [1] 31.1% | [4] 35.2% | [7] 45.7% | [8] 87.2% | [9] 105%

CN1CC(CNC(=O)OCc2ccccc2)CC2c3cccc4c3c(cn4C)CC21 (stereo not given)
inactive: [1] 56.8% | [4] 27.3% | [6] 59% | [7] 25.8% | [8] 28.6%
active: [2] 3.66% | [3] -16% | [5] 8.6% | [9] -60.4% | [10] -58%

C[C@]12CCc3sc(-c4cccc(F)c4)nc3C1=CC[C@@H]1[C@@H]2CC[C@]2(C)C(=O)CC[C@@H]12
inactive: [1] 22.9% | [3] 37.6% | [4] 62% | [6] 52.4% | [9] 77.4% | [10] 57.4%
active: [2] 7.01% | [5] -22.5% | [7] -18.9% | [8] -33.4%

CS(=O)(=O)CCN1CC2CCCC(C2)C1
inactive: [1] 102% | [2] 113% | [3] 111% | [4] 105% | [5] 107% | [6] 102% | [7] 108% | [8] 100% | [9] 104% | [10] 98.6%

NC(=O)C(Br)c1ccccc1 (stereo not given)
inactive: [1] 103% | [2] 84.3% | [3] 74.9% | [4] 87.8% | [5] 104% | [6] 79.6% | [7] 97% | [8] 109% | [9] 83.3% | [10] 73.3%

CN[C@]1(c2ccccc2Cl)CCCC[C@H]1NCCCN1CCN(C)CC1
inactive: [1] 108% | [2] 90.3% | [3] 104% | [4] 94.2% | [5] 97.4% | [6] 94.1% | [7] 102% | [8] 94.8% | [9] 102% | [10] 98.9%

COC(=O)[C@@H](C)C[C@H](Cc1ccccc1)NC(=O)c1cccc([C@@H](C[C@H](C(C)C)N(C)C(=O)[C@@H](NC(=O)[C@H]2CCCCN2C)C(C)C)OC(C)=O)n1
active: [2] 7.86% | [4] -4.66% | [7] 6.28% | [8] 2.03% | [10] -10.9%
inactive: [1] 10.5% | [3] 77.9% | [5] 46.1% | [6] 30.8% | [9] 49.7%

Nc1c(F)cc(-c2nc3cc(F)ccc3[se]2)cc1F
inactive: [1] 99.8% | [2] 85.8% | [3] 101% | [4] 54.6% | [5] 105% | [6] 91.4% | [7] 87.8% | [8] 96.3% | [9] 101% | [10] 90%

O=C(O)C1C(C(=O)O)C2(Cl)C(Cl)=C(Cl)C1(Cl)C2(Cl)Cl.[Hg] (stereo not given)
inactive: [1] 96.7% | [2] 15.1% | [3] 69.5% | [4] 86.4% | [5] 123% | [6] 97.5% | [7] 95.2% | [8] 102% | [9] 74.7% | [10] 80.2%

Nc1ccc(-c2nc3cc(F)ccc3[se]2)cc1F
inactive: [1] 96.8% | [2] 93% | [3] 102% | [4] 42.3% | [5] 82.6% | [6] 80.8% | [7] 87.6% | [8] 86.9% | [9] 98.1% | [10] 91.8%

O=C(N/N=C\c1ccc(N(CCCl)CCCl)cc1Cl)c1cccnc1
active: [9] -10.9%
inactive: [1] 94.4% | [2] 82% | [3] 116% | [4] 85% | [5] 82.8% | [6] 99.1% | [7] 59.6% | [8] 95.3% | [10] 98%

CN(C)C1C(=O)C(C(N)=O)=C(O)C2(O)C(=O)C3=C(O)c4c(O)cccc4C(C)(O)C3CC12.[Cl][Sb]([Cl])[Cl] (stereo not given)
inactive: [1] 60% | [2] 22.9% | [4] 79.1% | [5] 59.2% | [6] 29.7% | [8] 20.9% | [9] 30.1% | [10] 37%
active: [3] -21.2% | [7] -3.24%
